Each structure is given as a SMILES string. Screen size: about 350,000 compounds; about 9,900 (2.8%) were called active. Another 15% or so got no clear call; they are omitted. Calls follow the shape of the dose curve; as a rule, active = well fitted activation curve with a large enough effect; inconclusive = small, poorly fitted or top-dose-only effect; inactive = no such curve, though single readings can be large or run the other way. The list comes from a sample in which actives are over-represented; it also holds similar structures and randomly drawn compounds. A call without a number means that no potency is given here.
Potency is read from the fitted curve at half-maximal effect.

This assay can be described thus: A quantitative high throughput screen for small molecules that induce DNA re-replication in MCF 10a normal breast cells. Also: nearly all actives have a fitted effect of over 50% in size. The settings on record: MCF 10A DNA re-replication, Hoechst nuclear intensity, 48 h; series mostly up to 46.1 µM. From the text:
H Molecular Libraries Probe Production Network [MLPCN]
NIH Chemical Genomics Center [NCGC]
Assay Provider: Melvin DePamphilis, NICHD, NIH
Eukaryotic cells normally restrict genome duplication to once per cell division. When this process is aberrant, DNA re-replication occurs when cells reinitiate DNA replication before the first round of replication is complete. DNA re-replication induces the DNA damage response, arrests cell proliferation, and triggers apoptosis. The cell cycle components cyclin A, Cdt-1, Cdc6 and geminin are critical regulators of this process and their misregulation results in DNA re-replication in normal and cancer cells. To identify compounds that induce re-replication in normal cells, an image-based assay was used to measure DNA content of nuclei, as detected by the fluorescent DNA binding dye, Hoechst. Cell nuclei were imaged by a fluorescence scanning plate imager and compounds that induce DNA re-replication were identified by the increase of nuclei with elevated fluorescence intensity
For screening, 250 cells in 5 uL/well were dispensed into black clear 1536-well plates (Aurora) using a solenoid-based dispenser. Following transfer of 23 nL compound or DMSO vehicle by a pin tool, the plates were incubated 48 hr at 37 C and 5% CO2. After addition of 1 uL/well Hoescht stain, the plates were incubated 40 min at 37 C, 5% CO2 and total intensity of fluorescent objects (nuclei) were enumerated by an Acumen Explorer Ex3 (TTP LabTech) fluorescence scanning plate imager (405 nm excitation, 500-530 nm emission).
Keywords: NIH Roadmap, MLPCN, MLI, MLSMR, qHTS, NCGC, DNA replication, cancer
For the compound `Cc1ccc2c(c1)C1C[N+](C)(CC(=O)c3ccccc3)CCC1N2C(=O)c1ccccc1Cl` (centres undefined), the Potency result is “inactive”.
The result for `CC(=O)n1cc([C@@H]2C=C(C(=O)N3CCN(Cc4ccc5c(c4)OCO5)CC3)O[C@H](OCc3ccc(CO)cc3)C2)c2ccccc21` reads 13 µM (active); that for `CC(CNC(=O)Cn1cnc2c(OCc3ccccc3)ncnc21)c1ccccc1` (centres undefined), “inactive”.
For `CCCc1ccc(-c2c(C)sc(NC(=O)c3ccnn3C)c2C#N)cc1`, the Potency was 16.4 µM (active).
Regarding `CC(=O)Nc1ccc(S(=O)(=O)NCC(=O)OCC(=O)c2ccc[nH]2)cc1`, the Potency entry was “inactive”.
As for `Cc1cc(C)nc(S/C=C/C(=O)c2ccccc2)n1`, the Potency was 1.3 µM (active).
Consider `Cc1csc(NC(=O)C2CCN(S(=O)(=O)c3ccccc3)CC2)n1`, for which the Potency entry was “inactive”.
Turning to `O=C(Cn1cnc2c(OCc3ccccc3)ncnc21)NCc1nc2ccccc2[nH]1`, the Potency entry is “inactive”.
As for `COc1ccccc1C1=CC(=O)C[C@H](c2ccc(F)cc2)C1`, the Potency result was “inactive”.
Regarding `Cc1cc(N2CCN(S(=O)(=O)c3ccc(C)c(C)c3)CC2)c2ccccc2n1`, the Potency is 10.3 µM (active).
Take `O=C(Cn1cc(C(F)(F)F)ccc1=O)Nc1ccc2c(c1)OCCO2`: the Potency result is “inactive”.
Turning to `Cc1ccc(NC(=O)c2cccc(S(=O)(=O)N3CCCc4ccccc43)c2)nc1`, the Potency result is “inactive”.
In the case of `Cc1ccc(C(=O)Nc2sc(Cc3ccc4c(c3)OCO4)c(C)c2C(N)=O)cc1`, the Potency is 4.11 µM (active).
As for `Cc1ccccc1-c1cc(C(=O)NCC2CC2)n(CC2CC(c3cccnc3)=NO2)n1` (centres undefined), the Potency entry was “inactive”.
In the case of `CN(C(=O)c1cccc(NC(=O)C2CCN(C(=O)OC(C)(C)C)CC2)c1)C1CCC1`, the Potency entry was “inactive”.
As to `COc1ccc(-c2csc3nc(-c4ccccc4F)oc(=O)c23)cc1OC`, the Potency was 8.2 µM (active).
As for `COc1cccc(C(=O)c2cc3ccc(O)cc3oc2=O)c1`, the Potency entry is “inactive”.
The entry for `Cc1ccc(-c2csc(C(C#N)=C(O)CN3CCN(C(=O)c4ccco4)CC3)n2)cc1` is “inactive”.
For `COCC(=O)N=Nc1c(O)[nH]c2ccccc12`, the Potency entry was “inactive”.
Regarding `CC(=O)NC(=O)c1ccccc1O`, the Potency entry is “inactive”.
Turning to `CC(C)(C)OC(=O)C[C@@H]1C/C=C\C[C@H](CC(=O)N[C@@H](CO)Cc2ccccc2)C(=O)N[C@H](Cc2ccccc2)COC1=O`, the Potency result is “inactive”.
As to `COc1ccc(CCNC(=O)COC(=O)Cc2cccc(F)c2)cc1`, the Potency result was “inactive”.
As for `CCN(CC(=O)Nc1c(F)cccc1F)C(=O)Cc1cccs1`, the Potency result was “inactive”.
The result for `Cc1ccc(O)c(NC(=O)COc2cc(C)ccc2C)c1` reads “inactive”; that for `Cc1noc(C)c1S(=O)(=O)N(C)C[C@H]1Oc2ccc(NC(=O)C3CC3)cc2C(=O)N([C@H](C)CO)C[C@@H]1C`, “inactive”; that for `COC(=O)[C@]1(C)N[C@H](CN(C)C(=O)c2ccc(C(C)(C)C)cc2)[C@@H]2C(=O)N(C)C(=O)[C@@H]21`, “inactive”.
For `COc1cc(/C=C/C(=O)OCC(=O)NCCCc2ccccc2)ccc1O`, the Potency result is “inactive”.
Turning to `CC1CCCN(CC(=O)Nc2cc(Cl)ccc2Oc2ccccc2)C1` (centres undefined), the Potency was 18.4 µM (active).
For `C#CCOCCOCCOCCNc1nc(N2CCN(C(=O)Cn3cc(CCO)nn3)CC2)nc(N2CCN(C(=O)[C@H](CCCCN)n3cc(CCCC)nn3)CC2)n1`, the Potency result was “inactive”.
`Nc1ccc2c(c1)C(O)c1ccc(Cl)cc1-2` (centres undefined): the Potency result was “inactive”.
In the case of `N=C1C(c2nc3ccccc3s2)=C(O)CN1NC(=O)c1ccc([N+](=O)[O-])cc1`, the Potency was 3.66 µM (active).
For `Cc1ccc(NC(=O)CCCNC(=O)c2ccc(Cl)cc2)cc1S(=O)(=O)N1CCCCC1`, the Potency result was “inactive”.
The result for `C=CCC[C@H](Cc1ccc(F)cc1)C(=O)OC[C@H](C)NC(=O)[C@H](CC=C)CC(=O)N(CCO)Cc1ccccc1` reads “inactive”; that for `CCN1C[C@@H]2[C@@H]3C(=O)N(Cc4ccccc4)C(=O)[C@@H]3[C@](Cc3ccccc3)(C(=O)OC)N2C1=NC1CCCCC1`, “inactive”; that for `O=C(C/C(=N\NC(=O)c1ccccc1Br)C(F)(F)F)c1cccs1`, 11.6 µM (active).
In the case of `CCc1ccc(CN(C)C(C)C(=O)Nc2ccc(S(=O)(=O)N3CCCC3)cc2)cc1` (centres undefined), the Potency result was “inactive”.
The entry for `Cc1noc(C)c1NC(=O)Nc1ccc2c(c1)C(=O)N([C@H](C)CO)C[C@H](C)[C@@H](CN(C)C(=O)Nc1ccc(C(F)(F)F)cc1)O2` is “inactive”; for `CCC(C(=O)NC1CCCCC1)N(C(=O)c1snc(C(N)=O)c1N)c1ccc(OC)cc1OC` (centres undefined) it is “inactive”.
Regarding `O=C(Nc1ccc(NC(=O)c2cccs2)cc1)c1ccc2ccccc2c1`, the Potency result is “inactive”.
As for `CC1CCc2[nH]c3ccc(C(=O)N(C)CC(=O)Nc4cccc(F)c4)cc3c2C1` (centres undefined), the Potency result was “inactive”.
For `O=C(Nc1ccc2c(c1)OCO2)C1CC1(Cl)Cl` (centres undefined), the Potency result was “inactive”.
The entry for `CCOCCCNC(=O)c1cc2c(=O)n3ccccc3nc2s1` is “inactive”; for `O=C(c1cc(=O)c2ccccc2o1)N1CCN(c2ccccc2)CC1` it is “inactive”; for `CC1CCCCC1NC(=O)Cn1cnc2c1c(=O)n(C)c(=O)n2C` (centres undefined) it is “inactive”.
Take `CCC(CO)Oc1cc(NC(=O)c2cccc(F)c2)c2ncn(C(C)C)c2c1` (centres undefined): the Potency result is “inactive”.
Regarding `COCCN(Cc1ccccc1)C(=O)Cc1ccc(S(=O)(=O)N2CCOCC2)s1`, the Potency entry is “inactive”.
The entry for `CC(C)(C)OC(=O)C1=C(CO)CS[C@@H]2[C@H](NC(=O)Cc3ccccc3)C(=O)N12` is “inactive”; for `N#Cc1nc(COc2ccc(-c3ccccc3)cc2)oc1NCc1cccnc1` it is 7.94 µM (active); for `S=c1[nH]nc(-c2ccc(Cl)cc2)n1CC1CCCO1` (centres undefined) it is “inactive”.
The entry for `O=c1nc(NO)ccn1C1CCCO1` (centres undefined) is “inactive”; for `C#CCOCCOCCOCCNc1nc(N2CCN(C(=O)Cn3cc(CCCCN)nn3)CC2)nc(N2CCN(C(=O)[C@H](CCCCN)n3cc(CCC(=O)O)nn3)CC2)n1` it is “inactive”; for `CCCCN1CC(COc2ccccc2)Oc2cccc(F)c2S1(=O)=O` (centres undefined) it is “inactive”.
For the compound `CCN1C[C@@H]2[C@@H]3C(=O)N(Cc4ccccc4)C(=O)[C@@H]3[C@](C)(C1=O)N2C(=O)c1ccc(C(C)(C)C)cc1`, the Potency result was “inactive”.
The figure for `CSc1c(SCc2ccccc2)cnn(Cc2ccccc2)c1=O` is 18.4 µM (active); for `O=C(CSC(=S)N1CCOCC1)c1cc(Br)cc(Br)c1O` it is “inactive”.
Consider `C[C@H]1COC(=O)[C@H](CC(=O)OC(C)(C)C)C/C=C\C[C@@H](CC(=O)N[C@H](CO)Cc2ccccc2)C(=O)N1`, for which the Potency entry is “inactive”.
As to `CC(=C/c1ccccc1)/C=N/NC(=O)c1cc(C)oc1C`, the Potency entry was “inactive”.
With `COC(=O)Cc1nc2c(N)nc(N)nc2[nH]c1=O`, the Potency result is “inactive”.
Turning to `CC(=O)Nc1cccc(-c2cnc3ccccc3n2)c1`, the Potency result is “inactive”.
For the compound `O=C1CC(c2ccccc2)C(=O)N2C(=O)CC(c3ccccc3)C(=O)N12` (centres undefined), the Potency result was “inactive”.
`COC(=O)c1ccc2c(=O)n(CC3CCCO3)c(=S)[nH]c2c1` (centres undefined): the Potency was 23.1 µM (active).
For the compound `CN(C(=O)c1cccc(NC(=O)Cc2ccc(NC(=O)C3CCCN(C(=O)C4CC4)C3)cc2)c1)C1CC1` (centres undefined), the Potency result is “inactive”.
In the case of `C[C@H](O)[C@@H]1C(=O)N2CCc3ccc(N4CCOCC4)cc3[C@@H]2C[C@@H]1N(C)C(=O)C(C)(C)C`, the Potency entry is “inactive”.
The entry for `COc1ccc(NC(=O)COC(=O)c2n[nH]c3ccccc23)c(OC)c1` is “inactive”.

Values taken from PubChem BioAssay AID624296 (National Center for Advancing Translational Sciences (NCATS), 2012).
